Marburg entry inh – qHTS for inhibitors of binding or entry into cells for Marburg Virus. Marburg virus pseudotyped entry inhibition, cell reporter. Potency, µM (titrated, usually from 37.8 µM), without a hit: top-dose activity change, negative = inhibition, actives largely listed as inhibitors. 300,000 tested, 1.8% active. AID 540276, 2011; calls by dose curve; tested in HEK293 cells; note: potency is the fitted concentration of half-maximal effect
FMDV inh – High Throughput Screening for Foot and Mouth Disease Virus Antivirals | 410,000 tested, 1.2% active | AID 1159524, 2015 | FMDV antiviral cell-based qHTS | Potency, µM (top dose mostly 57.9 µM), without a hit: at the top dose activity change, negative = inhibition, most hits filed as inhibitors; calls by dose curve; tested in HEK293T cells; note: read-out not given here; potency is the fitted concentration of half-maximal effect; nearly all actives have a fitted effect of over 45% in size
Lassa entry inh – qHTS for Inhibitors of binding or entry into cells for Lassa Virus; AID 540256, 2011; 300,000 tested, 1.2% active; Potency, µM (titrated, usually from 37.9 µM), for inactives: at the highest dose activity change, negative = inhibition, actives largely listed as inhibitors; Lassa virus pseudotype entry inhibition, cell reporter; calls by dose curve; tested in HEK293 cells; note: potency is the fitted concentration of half-maximal effect; nearly all actives have a fitted effect of over 50% in size
HCMV inh – qHTS Assay for inhibitors of the human cytomegalovirus (HCMV). HFF cells, HCMV-luciferase reporter, 72 h; active compounds read low. activity change, negative = inhibition, % at 57.5 µM. 410,000 tested, 4.5% active. AID 1259415, 2018; in the data active = activity change below about -60%; inconclusive = no clear call, values can overlap the other calls; inactive = above about -39%
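Luciferase read-out from HCMV-luciferase-infected HFFs (MOI 1 PFU/cell) 72 h post infection at 37C; compounds added after 16 h cell attachment; activity normalized between buffer-only basal and Salinomycin (10uM) inhibitor controls.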
Active calls of the source: *; ? = inconclusive; · = no result shown; + = active, no number; [ ] = remark or other dose. In the library only some 6.2% were active in any assay of this set; here they are far more common. % is set by controls: 0 for no effect and ±100 for the full control effect.

SMILES	Marburg entry inh	FMDV inh	Lassa entry inh	HCMV inh
Cc1ccc(-n2ncc(C(=O)N3CCN(c4ccccc4F)CC3)c2C2CCN(C(=O)OC(C)(C)C)CC2)cc1C	·	-1%	?	+
COc1ccc(-c2csc(NC(=O)c3ccccc3NS(=O)(=O)c3ccc(F)c(F)c3)n2)cc1	2.3µM*	?	3.7µM*	-100*
CC[n+]1c(/C=C/N(C)c2ccccc2)oc2ccccc21	?	?	?	-97*
CCN(CC)CCOc1nnc(-c2ccc(C)cc2)c2ccccc12	?	?	-17%	-6
COc1ccc(C(C)(C)C)cc1NC(=O)OC[C@@H]1CSCCS(=O)(=O)N1	·	·	4%[46.1 µM]	-5
CC(C)N(Cc1ccccc1)C(=O)CN1C(=O)COc2ccc(S(=O)(=O)N3CCCCCC3)cc21	-21%[46.1 µM]	-3%	-27%[46.1 µM]	-81*
COc1cc(CNCCc2ccc(S(N)(=O)=O)cc2)ccc1OCC(=O)NC1CCCCC1	?	-3%	4%	13
CCOC(=O)c1ccc(CN2CCCC(C)(C(=O)NCCOC)C2)cc1 (stereo unspecified)	·	-18%	·	6
COc1ccccc1NS(=O)(=O)c1ccc(C)c(C(=O)NC2CCN(Cc3ccccc3)CC2)c1	?	?	?	-76*
Cc1ccc(-c2nc3ccccn3c2Nc2ccccc2C)s1	-3%[46.1 µM]	-12%	4%[46.1 µM]	-13
CC(C)N(CCO)Cc1nc(N2CCOCC2)c2cc(Cl)ccc2n1	·	-3%	·	·
c1ccc(CCc2nn3c(Cn4cnc5ccccc54)nnc3s2)cc1	-18%	?	?	-5
CC(C)(C)CC(C)(C)NCC(O)COc1ccc2c(c1)CCC2 (stereo unspecified)	7.1µM*	?	?	-37
COc1ccc(N2CC(O)(c3ccc(F)cc3)[N+]3=C2CCCC3)cc1 (stereo unspecified)	-3%	-25%	12%	-81*
Cc1c2cnn(CC(=O)N3CCN(c4ccccc4)CC3)c(=O)c2c(C)n1Cc1ccc(F)cc1	-3%[46.1 µM]	-3%	-5%[46.1 µM]	-9
CCC1CCCCN1c1nc(-c2ccncc2)nc2ccccc12 (stereo unspecified)	9.2µM*	?	?	?
CC(C)(C)c1ccc(C(=O)Nc2ccc(S(=O)(=O)Nc3cnc4ccccc4n3)cc2)cc1	?	2%	-8%	-70*
CN(C)S(=O)(=O)c1ccc(Nc2nc(C3CC3)nc3c2nnn3Cc2ccccc2Cl)cc1	-34%	5µM*	?	-79*
CC1Cc2cc(S(=O)(=O)NCc3ccccc3)ccc2N1C(=O)C1CC1 (stereo unspecified)	·	19%	·	-10
COC(=O)C1=NOC2(C=C(Br)C(OC)=C(Br)C2=O)C1 (stereo unspecified)	-42%[14.2 µM]	·	?	·
COc1ccc(C2=CC(c3c(C)nn(-c4ccccc4)c3Cl)n3nnnc3N2)cc1OC (stereo unspecified)	?	18µM*	?	?
CN(C)c1cc[n+](CC(=O)Nc2ccc(OC(F)F)cc2)cc1	?	?	-16%[46.1 µM]	-65*
O=S(=O)(NC1CCSc2ccccc21)c1ccccc1 (stereo unspecified)	?	15%	1%[46.1 µM]	-28
COc1ccccc1-c1ccnc(-n2ncc(C(=O)NC(c3cccnc3)C(F)(F)F)c2C)n1 (stereo unspecified)	·	-24%	·	·
Cc1ccc(NC(=O)O/N=C/c2c(C)nn(C(C)(C)C)c2C)cc1Cl	?	0.013µM*	?	-86*
SMILES	Marburg entry inh	FMDV inh	Lassa entry inh	HCMV inh
CCCCOC(=O)c1ccc(NC(=O)c2ccc3c(c2)CCN3S(C)(=O)=O)cc1	?	35µM*	4%[46.1 µM]	-17
Cc1cc(C)c(S(=O)(=O)N2CCN(C(=O)c3cc(=O)[nH]c4ccccc34)CC2)c(C)c1	·	-25%	·	-1
CCCCCCCCOC(=O)C1=C(C)Nc2nnnn2C1c1cccs1 (stereo unspecified)	?	?	?	18
CCOc1ccc(C(=O)Nc2nc(C)cc(C)n2)cc1[N+](=O)[O-]	11%	-10%	11%	2
COc1ccc([C@]23Cc4c(ccc5ccccc45)[C@H](O2)c2c(cc(-c4ccccc4)oc2=O)O3)cc1	40%[14.2 µM]	·	·	·
O=C(CSc1n[nH]c(-c2cccs2)n1)N1CCN(S(=O)(=O)c2ccc3ccccc3c2)CC1	?	22µM*	?	-37
Cc1ncc2c(c1CNC(=O)c1ccc3c(c1)OCO3)CCN(C(=O)c1coc3c1C(=O)CCC3)C2	·	8%	·	·
CC(=O)Nc1cccc(NS(=O)(=O)Cc2ccc(Cl)cc2)c1	1%	3%	-21%	-66*
CC(NC1=CC(=O)c2cccnc2C1=O)C(O)c1ccccc1 (stereo unspecified)	11µM*	28µM*	?	-99*
Cc1c(C(=O)NCCC2CCCN2C)cnn1-c1nccc(-c2ccccc2F)n1 (stereo unspecified)	·	-14%	·	·
COc1ccccc1/C=C/C=N/N1CCN(c2ccccn2)CC1	-17%	?	-14%	-64*
COc1ccc(CNc2ncnc3c2c(-c2ccccc2)cn3-c2cccc(C)c2)cc1	·	-27%	1%[46.1 µM]	?
Cc1ccc(N(CC(=O)Nc2ccc(C)c(Cl)c2)S(=O)(=O)c2cccs2)cc1	28%[46.1 µM]	-24%	-18%[46.1 µM]	-11
Oc1ccc(/C=N\Nc2nncc(-c3ccccc3)n2)cc1	·	-6%	·	-66*
COc1ccc(/C=C/c2c([N+](=O)[O-])c(=O)n(C)c(=O)n2C)cc1OC	?	·	13%	-33
Cc1c(C(=O)Nc2cccc(C(F)(F)F)c2)sc2nc3n(c(=O)c12)CCCC3	·	18µM*	18%[46.1 µM]	-16
Cc1cc(C)nc(SCc2ccc(C(=O)N/N=C/c3cccc(O)c3O)cc2)n1	7.3µM*	24%	?	-99*
O=C(C(=O)c1cc(Br)ccc1O)c1cc(Br)ccc1O	?	-3%	?	-97*
O=C(NCCN1C(=O)S/C(=C\c2ccc(Cl)c(Cl)c2)C1=O)c1cnccn1	-5%	-13%	-16%	-66*
Cc1ccc(/C=N/Nc2nc3ccccc3s2)o1	?	-39%	3.2µM*	-15
CCc1c(C)[nH]c2ccc(OC)cc2c1=S	-17%[46.1 µM]	-4%	17%	-71*
NC(=O)c1sc2nc(-c3ccccc3)c3c(c2c1N)CCCC3	·	?	·	-61*
CCCc1nn2c(C)c(-c3ccccc3)nc2s1	-24%[46.1 µM]	6%	?	74
CCOc1ccc(CNCCc2ccc(S(N)(=O)=O)cc2)cc1	?	-7%	-10%	-1
Cc1ccc(SCC(=O)NCC2COc3ccccc3O2)cc1 (stereo unspecified)	-17%	4%	9%	-65*
SMILES	Marburg entry inh	FMDV inh	Lassa entry inh	HCMV inh
O=C(Nc1cccnc1)c1cccc(-c2cc3ccccc3oc2=O)c1	1%[46.1 µM]	26%	-5%[46.1 µM]	30
COc1cc(C(=O)NC(=S)N(CCc2ccccc2)CCc2ccccc2)cc(OC)c1OC	3.2µM*	0%	?	-34
NC(=O)c1cc(N)ccc1N1CCCCC1	13%[46.1 µM]	12%	-5%	-61*
CCSc1nc2n(n1)C(c1ccc(Cl)cc1Cl)C(C(=O)Nc1ccccc1C)=C(C)N2 (stereo unspecified)	·	-3%	3%[46.1 µM]	-91*
CCCCN(CCCC)C(=O)c1cn(CC)c2cc(N3CCN(C)CC3)c(F)cc2c1=O	?	-5%	23%[46.1 µM]	-66*
Cc1ccc(NC(=O)C[n+]2cc(-c3ccccc3)n3c2CCC3)c(C)c1	-9%[46.1 µM]	-5%	0%[46.1 µM]	?
CN(Cc1ccccc1)c1nc(N)c([N+](=O)[O-])c(NCc2ccccc2)n1	?	35µM*	?	?
